Unmarked numbers belong to inactive results. Results filed as inconclusive are left out. The source made the active and inactive calls. Unless noted, calls come from the whole dose curve.

We go through nine compounds from PubChem BioAssay (Tox21).

The nature of assay [1]: Nuclear factor erythroid 2-related factor 2/antioxidant responsive element (Nrf2/ARE) small molecule agonists: qHTS cell viability counter screen in human keratinocytes (AID 1919968; active = well fitted curve in the direction sought with a large enough effect in the repeat runs; an effect the other way counts as inactive or inconclusive; note: nearly all actives have a fitted effect of over 55% in size; note: potency is the fitted concentration of half-maximal effect). The gist of the method: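 Cytotoxicity was multiplexed with the Nrf2/ARE luciferase assay in the same wells. Stably transfected HaCaT keratinocytes were treated with test compounds for 23 h at 37 C. Cell viability was then measured by CellTiter-Fluor fluorescence.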
On the technique in general: In qHTS, concentration-response curves come from the screen itself.

The target of assay [2] is KiSS-1 receptor (Homo sapiens) (UniProt Q969F8). The experiment in a line: Human kisspeptin (KISS1R) small molecule agonists, calcium flux assay in KISS1R-HEK293 cells (AID 1920064; active = well fitted curve in the direction sought with a large enough effect in the repeat runs; an effect the other way counts as inactive or inconclusive). The gist of the method: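 Agonist activity is monitored as intracellular calcium rise in engineered HEK293 cells carrying human KISS1R. Cells are dye-loaded for 1 h at 37 C before compound addition, and fluorescence is recorded for 3 min.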
Chain of KiSS-1 receptor (Homo sapiens) (Q969F8 whole entry, looked up): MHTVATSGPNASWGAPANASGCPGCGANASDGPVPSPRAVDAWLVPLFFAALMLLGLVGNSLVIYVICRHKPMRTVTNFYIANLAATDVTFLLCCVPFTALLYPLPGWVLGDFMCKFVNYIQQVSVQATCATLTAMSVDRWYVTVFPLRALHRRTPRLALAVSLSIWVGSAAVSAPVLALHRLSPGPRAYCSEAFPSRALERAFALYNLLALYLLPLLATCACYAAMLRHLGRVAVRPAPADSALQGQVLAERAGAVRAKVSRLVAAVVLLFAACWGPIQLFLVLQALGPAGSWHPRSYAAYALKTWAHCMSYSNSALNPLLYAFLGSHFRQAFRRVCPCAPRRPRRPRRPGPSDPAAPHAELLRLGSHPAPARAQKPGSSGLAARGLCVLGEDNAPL
Background: Calcium flux is commonly read through the fluorescence of an indicator in the cells.

Assay [3] in a line: G protein-coupled receptor (GPCR) small molecule agonists, calcium flux assay: HEK293 wild type cell line counter screen (AID 1920065). The gist of the method:
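Seed cells, incubate 18 h (37 C, 5% CO2); add calcium dye, 1 h at 37 C; pin-transfer compounds, ATP control or DMSO; read fluorescence 480/540 nm each second for 3 min.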

A short description of assay [4]: p53 small molecule agonists, cell-based qHTS assay with human liver microsomes (AID 1963577).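 Note: p53 response element beta-lactamase reporter cells with liver microsomes plus NADPH.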 The gist of the method:
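With metabolic activation: human liver microsomes (0.5 mg/mL final) plus NADPH (0.5 mg/mL final) added alongside compounds to p53RE-bla cells; 16 h 37 C exposure; beta-lactamase read by LiveBLAzer fluorescence.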

Assay [5] in a line: p53 small molecule agonists, cell-based qHTS assay with rat liver microsomes (AID 1963578). The gist of the method: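 Metabolic activation by rat liver microsomes and NADPH, each 0.5 mg/mL final, added right after compounds to p53RE-bla reporter cells (4,000/well, plated 5 h earlier). 16 h at 37 C, then LiveBLAzer substrate for 2 h at room temperature in the dark; fluorescence read-out.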

A short description of assay [6]: p53 small molecule agonists, cell-based qHTS assay with human liver microsomes: qHTS cell viability counter screen (AID 1963579). Note: nearly all actives have a fitted effect of over 45% in size. Note: potency is the fitted concentration of half-maximal effect. The gist of the method:
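Metabolic activation used human liver microsomes and NADPH, both 0.5 mg/mL final, over 16 hours at 37 C on p53RE-bla cells (4,000/well). Cytotoxicity measured by CellTiter-Glo luminescence, 30 min at room temperature.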

The nature of assay [7]: p53 small molecule agonists, cell-based qHTS assay with rat liver microsomes: qHTS cell viability counter screen (AID 1963580). Note: nearly all actives have a fitted effect of over 45% in size. The gist of the method: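 Counter screen for cytotoxicity under metabolic activation: rat liver microsomes and NADPH, 0.5 mg/mL final each, added with compounds to p53RE-bla HCT-116 cells; 16 h at 37 C, then ATP luminescence read.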
Assay [8] can be described thus: p53 small molecule agonists, cell-based qHTS assay: qHTS cell viability counter screen (AID 1963581). Note: nearly all actives have a fitted effect of over 45% in size. The gist of the method:
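Viability was counter-screened in parallel with the p53 agonist reporter by measuring intracellular ATP luminescence in the same HCT-116 p53RE-bla wells after 16 h compound treatment at 37 C.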

Assay [9] can be described thus: p53 small molecule agonists, cell-based qHTS assay (AID 1963582; active = well fitted activation curve with a large enough effect in the signal ratio in the repeat runs, not every such curve was filed as active; the % refers to the signal ratio). The gist of the method:
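Cells carrying a p53-responsive bla reporter are treated with test compounds for 16 h at 37 C; beta-lactamase activity is then detected with LiveBLAzer B/G FRET substrate after 2 h at room temperature.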

In assay [10] the target is 5-hydroxytryptamine receptor 2A (Homo sapiens) (UniProt P28223). The assay is described as follows: 5-hydroxytryptamine receptor 2A (HTR2A) small molecule antagonists, cell-based qHTS assay (AID 1963586). Note: nearly all actives have a fitted effect of over 45% in size. The gist of the method:
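CHO cells stably expressing human HTR2A were plated for 18 h at 37 C, then loaded with calcium dye for 1 h. Compounds were preincubated 5 min at room temperature before DOI (4 nM solution) was added. Kinetic fluorescence was read for 3 min.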

For assay [11] the target is unchanged. The experiment in a line: 5-hydroxytryptamine receptor 2A (HTR2A) small molecule agonists, cell-based qHTS assay (AID 1963587). Note: nearly all actives have a fitted effect of over 30% in size. Note: potency is the fitted concentration of half-maximal effect. The gist of the method: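 HTR2A-CHO cells, plated 18 h at 37 C/5% CO2, dye-loaded 1 h at 37 C; compounds in DMSO added by pin tool (agonist mode). Intracellular calcium flux read as kinetic fluorescence on FDSS over 2 min at 1 s intervals.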

The target in assay [12] is Muscarinic acetylcholine receptor M1 (Homo sapiens) (UniProt P11229). The assay is described as follows: Cholinergic receptor muscarinic 1 (CHRM1) small molecule antagonists, cell-based qHTS assay (AID 1963588). Note: nearly all actives have a fitted effect of over 40% in size. The gist of the method: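 Compounds were tested at 15 concentrations in three independent runs. Dye-loaded CHRM1-CHO cells were exposed 5 min at room temperature before stimulation by acetylcholine added at 50nM. Intracellular calcium was read kinetically on FDSS for 3 min.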
Chain of Muscarinic acetylcholine receptor M1 (Homo sapiens) (P11229 whole entry, looked up): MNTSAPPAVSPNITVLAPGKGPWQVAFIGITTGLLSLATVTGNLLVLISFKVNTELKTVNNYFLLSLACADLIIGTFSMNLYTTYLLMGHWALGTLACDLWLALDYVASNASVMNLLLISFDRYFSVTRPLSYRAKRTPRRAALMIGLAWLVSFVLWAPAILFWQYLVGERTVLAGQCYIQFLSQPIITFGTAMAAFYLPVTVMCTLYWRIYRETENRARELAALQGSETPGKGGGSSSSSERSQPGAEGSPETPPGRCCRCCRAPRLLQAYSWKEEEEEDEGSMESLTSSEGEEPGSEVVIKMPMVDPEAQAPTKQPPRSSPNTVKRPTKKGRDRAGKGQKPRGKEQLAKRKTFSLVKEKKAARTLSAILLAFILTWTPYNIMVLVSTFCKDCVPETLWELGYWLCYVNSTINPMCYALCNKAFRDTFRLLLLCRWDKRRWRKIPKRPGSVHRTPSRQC

Assay [13] has the same target. The experiment in a line: Cholinergic receptor muscarinic 1 (CHRM1) small molecule agonists, cell-based qHTS assay (AID 1963589). Note: nearly all actives have a fitted effect of over 35% in size. The gist of the method:
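Cells were plated and incubated 18 h at 37 C/5% CO2, loaded with calcium dye for 1 h at 37 C, then treated with compounds in DMSO. Fluorescence was recorded kinetically at 1 sec intervals.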

Assay [14] can be described thus: cAMP Responsive Elements (CRE) small molecule agonists, cell-based qHTS assay (AID 1963590). The gist of the method: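 Cells carrying a CRE-driven beta-lactamase reporter (HEK 293T) are seeded, incubated overnight (18 h), and treated with test compounds for 3 h at 37 C; reporter activity is then detected with a FRET substrate after 2 h at room temperature.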
The target in assay [15] is Beta-2 adrenergic receptor (Homo sapiens) (UniProt P07550). The assay is described as follows: Adrenergic beta2 receptor (ADRB2) small molecule antagonists, cell-based qHTS assay (AID 1963592). Note: series mostly up to about 92 µM; nearly all actives have a fitted effect of over 50% in size. The gist of the method: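 Assay format: CHO-ADRB2 cells, 18-20hr seeding at 37C/5% CO2, then compound plus 1nM isoproterenol agonist mix for 0.5hr RT. Homogeneous time-resolved fluorescence cAMP detection after 1hr, expressed as 665/615 nm ratio.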
Chain of Beta-2 adrenergic receptor (Homo sapiens) (P07550 whole entry, looked up): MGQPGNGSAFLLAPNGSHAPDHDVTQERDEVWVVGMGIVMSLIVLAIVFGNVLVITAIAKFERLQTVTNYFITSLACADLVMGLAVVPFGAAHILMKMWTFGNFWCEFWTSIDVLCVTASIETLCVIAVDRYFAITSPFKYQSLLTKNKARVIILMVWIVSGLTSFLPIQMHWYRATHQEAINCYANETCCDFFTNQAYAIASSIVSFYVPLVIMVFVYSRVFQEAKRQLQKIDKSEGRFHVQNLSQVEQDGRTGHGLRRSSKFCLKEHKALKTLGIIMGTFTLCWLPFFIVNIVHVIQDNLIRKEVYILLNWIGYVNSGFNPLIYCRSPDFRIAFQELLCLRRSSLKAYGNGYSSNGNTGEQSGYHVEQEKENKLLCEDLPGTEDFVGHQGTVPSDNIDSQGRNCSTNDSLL

The target is the same in assay [16]. The assay is described as follows: Adrenergic beta2 receptor (ADRB2) small molecule agonists, cell-based qHTS assay (AID 1963593).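 Note: CHO cells stably overexpressing human ADRB2.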 The gist of the method:
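CHO cells stably over-expressing ADRB2 were plated overnight at 37C, then dosed with compounds plus a stimulation mix containing 100uM IBMX and 25uM Ro-20-1724 for 0.5hr at room temperature. cAMP was measured by HTRF competition, 1hr.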

In assay [17] the target is D(2) dopamine receptor (Homo sapiens) (UniProt P14416). The experiment in a line: Dopamine D2 receptor (DRD2) small molecule antagonists, cell-based qHTS assay (AID 1963595; active = well fitted inhibition curve with a large enough effect in the signal ratio in the repeat runs, with a control signal flat; the % refers to the signal ratio; note: potency is the fitted concentration of half-maximal effect). The gist of the method:
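Antagonist mode in DRD2-HEK293 cells: after compound addition with 0.1 mM Ro20-1724, cells received quinpirole (12 nM) and NKH477 (200 nM) for 30 min at room temperature; HTRF cAMP read after 1 h detection.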

Assay [18] deals with Gonadotropin-releasing hormone receptor (Homo sapiens) (UniProt P30968). The assay is described as follows: Human gonadotropin-releasing hormone receptor (GnRHR) small molecule agonists, calcium flux assay in GnRHR-HEK293 cells (AID 1920063). Note: nearly all actives have a fitted effect of over 35% in size. Note: potency is the fitted concentration of half-maximal effect. The gist of the method:
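Agonist activity was measured as intracellular calcium flux in HEK293 cells engineered to stably express human GnRHR. After dye loading for 1 hour at 37 C, compounds in DMSO were added and fluorescence was followed for 3 minutes.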

The target in assay [19] is D(2) dopamine receptor (Homo sapiens) (UniProt P14416). The assay is described as follows: Dopamine D2 receptor (DRD2) small molecule agonists, cell-based qHTS assay (AID 1963594). Note: nearly all actives have a fitted effect of over 35% in size. The gist of the method:
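HEK293 cells stably expressing DRD2 were cultured 24 h at 37 C, then given Ro20-1724 (0.1 mM final) and compounds for 10 min at room temperature. NKH477 (200nM) was then added for 30 min. cAMP was read by HTRF.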

A short description of assay [20]: cAMP Responsive Elements (CRE) small molecule antagonists, cell-based qHTS assay (AID 1963591; active = well fitted inhibition curve with a large enough effect in the signal ratio in the repeat runs, not every such curve was filed as active; the % refers to the signal ratio). The gist of the method: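 Cells (CRE-bla HEK 293T, DMEM with 10% dialyzed FBS and 25 mM HEPES) are seeded and incubated 18 h. Compounds are added with NKH477 agonist at 0.25 uM final for 3 h, then FRET substrate for 2 h.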
% is set by controls: 0 for no effect and ±100 for the full control effect.

Chain of Gonadotropin-releasing hormone receptor (Homo sapiens) (P30968 whole entry, looked up): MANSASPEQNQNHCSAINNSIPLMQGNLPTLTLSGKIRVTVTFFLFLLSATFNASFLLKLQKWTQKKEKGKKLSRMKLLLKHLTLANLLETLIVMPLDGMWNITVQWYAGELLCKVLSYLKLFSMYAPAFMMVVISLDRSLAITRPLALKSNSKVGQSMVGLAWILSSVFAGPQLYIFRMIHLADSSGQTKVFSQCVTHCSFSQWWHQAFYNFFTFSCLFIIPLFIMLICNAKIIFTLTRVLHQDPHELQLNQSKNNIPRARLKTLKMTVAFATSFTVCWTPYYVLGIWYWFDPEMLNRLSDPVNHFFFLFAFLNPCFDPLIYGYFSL
Chain of 5-hydroxytryptamine receptor 2A (Homo sapiens) (P28223 whole entry, looked up): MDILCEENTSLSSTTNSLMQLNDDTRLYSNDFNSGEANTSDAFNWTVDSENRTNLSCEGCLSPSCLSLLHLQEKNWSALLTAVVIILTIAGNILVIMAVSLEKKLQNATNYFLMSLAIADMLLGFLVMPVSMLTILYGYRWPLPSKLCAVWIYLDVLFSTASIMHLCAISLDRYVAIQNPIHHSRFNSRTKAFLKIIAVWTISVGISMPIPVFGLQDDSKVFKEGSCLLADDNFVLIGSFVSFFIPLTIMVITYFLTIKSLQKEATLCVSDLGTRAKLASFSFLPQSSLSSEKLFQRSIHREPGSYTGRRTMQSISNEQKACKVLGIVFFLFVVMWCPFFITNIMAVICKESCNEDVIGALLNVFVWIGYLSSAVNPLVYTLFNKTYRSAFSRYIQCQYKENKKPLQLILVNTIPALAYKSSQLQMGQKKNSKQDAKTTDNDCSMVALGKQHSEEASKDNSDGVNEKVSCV
Chain of D(2) dopamine receptor (Homo sapiens) (P14416 whole entry, looked up): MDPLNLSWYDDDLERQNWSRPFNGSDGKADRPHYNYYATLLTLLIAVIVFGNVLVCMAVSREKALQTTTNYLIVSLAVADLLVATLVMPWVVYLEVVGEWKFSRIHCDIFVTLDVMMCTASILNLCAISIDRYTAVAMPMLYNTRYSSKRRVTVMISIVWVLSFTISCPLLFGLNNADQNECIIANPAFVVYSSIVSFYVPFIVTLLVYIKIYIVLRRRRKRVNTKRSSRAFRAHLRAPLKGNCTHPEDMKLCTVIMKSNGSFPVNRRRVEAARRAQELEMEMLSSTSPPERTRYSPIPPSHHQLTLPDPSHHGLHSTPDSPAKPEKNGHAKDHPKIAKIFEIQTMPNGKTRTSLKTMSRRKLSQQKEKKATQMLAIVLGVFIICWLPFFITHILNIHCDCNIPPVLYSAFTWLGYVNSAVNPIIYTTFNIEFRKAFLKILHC

Regarding `O=C(O)c1ccccc1Nc1cc(Cl)ccc1C(=O)O`, the activity change, negative = cytotoxicity is 0.544% [at 19 µM] in assay [1], -16.4% [at 13.5 µM] in assay [6], -20.9% [at 13.5 µM] in assay [7] and -5.7% [at 13.5 µM] in assay [8]. For the same compound, the activation was 0.0094% [at 15.8 µM] in assay [2]; -0.251% [at 11.8 µM] in [3]; -15.2% [at 13.5 µM] in assay [4]; -10.2% [at 13.6 µM] in assay [5]; 1.24% [at 13.5 µM] in assay [9]; -3.1% [at 15.9 µM] in [11]. Moreover, the activation in assay [13] is 0.0185% [at 15.8 µM]; in [14], -0.0043% [at 19 µM]; in assay [16], -0.399% [at 19 µM]. The results for the activity, negative = inhibition in assay [10] and in assay [12] were 13.3% [at 12.7 µM] and 22.2% [at 12.6 µM], respectively. In addition, the activity change, negative = inhibition was 5.54% [at 19 µM] in assay [15] and -1.66% [at 18.9 µM] in [17].
With `CC(=O)Nc1ccccc1O`, the Potency result in assay [1], in assay [18], in assay [3], in [5], in assay [6] and in [7] was “inactive” throughout. Also, the Potency result in assay [8], in assay [9], in assay [10], in [11], in assay [12] and in assay [13] was “inactive” each time. Besides, the Potency result in [14], in [15], in assay [16] and in [17] was “inactive” in each case.
Take `COC(=O)[C@]1(C)CCC[C@@]2(C)[C@H]1CC=C1C=C(C(C)C)CC[C@@H]12`: the Potency entry in [1], in assay [2], in assay [3], in assay [4], in assay [5] and in assay [6] was “inactive” in each case. Moreover, the Potency result in assay [7], in assay [8], in [9], in assay [10], in [11] and in assay [12] was “inactive” in each case. The Potency entry in [13], in assay [14], in [15], in assay [16], in assay [19] and in assay [17] was “inactive” throughout.
Turning to `CCCCCCCC#N`, the Potency entry in assay [1], in assay [18], in assay [3], in [8], in assay [10] and in [11] was “inactive” in each case. The Potency result in [12], in assay [13], in [14], in assay [20], in assay [15] and in [16] was “inactive” in each case. The Potency result in assay [19] and in assay [17] was “inactive” in each case.
As for `CC(C)c1ccc2c(c1)CC[C@H]1[C@](C)(CN)CCC[C@]21C`, the Potency in [1] is 12.2 µM (active); in assay [18] it was 11 µM (active); in [6], 40.8 µM (active); in assay [11] it was 49 µM (active); in [17], 68.6 µM (active). Moreover, the Potency entry in [3], in [4], in assay [5], in assay [9], in [12] and in assay [15] was “inactive” in each case. Further, the Potency result in assay [19] is “inactive”.
For `O=C(OCCOCCOCCOC(=O)c1ccccc1)c1ccccc1`, the Potency entry in assay [1], in [18], in assay [3], in [5], in assay [6] and in assay [7] was “inactive” in each case. The Potency result in assay [8], in assay [9], in [10], in assay [11], in [12] and in assay [13] was “inactive” throughout. The Potency entry in [15], in assay [16], in assay [19] and in assay [17] was “inactive” in each case.
With `CC(C)(C)C1CCC(CC2=C(O)c3ccccc3C(=O)C2=O)CC1` (centres undefined), in assay [1], the Potency was 29.8 µM (active). Moreover, the Potency result in assay [18], in assay [3], in assay [5], in assay [7], in assay [8] and in [10] was “inactive” throughout. In addition, the Potency result in assay [11], in [12], in [13], in assay [20], in assay [15] and in [19] was “inactive” each time. Besides, the Potency entry in assay [17] was “inactive”.
As to `CSc1ccc(Oc2ccc(S(N)(=O)=O)cc2CN(C)C)cc1C`, the Potency entry in assay [1], in [18], in [3], in assay [7], in assay [8] and in [10] was “inactive” in each case. Further, the Potency result in [11], in assay [12], in assay [13], in [14], in [20] and in [15] was “inactive” throughout. The Potency entry in assay [19] is “inactive”.
With `CC(C)NC(=O)NC(C)C`, the Potency result in [1], in [18], in [3], in assay [7], in assay [8] and in assay [10] was “inactive” in each case. Also, the Potency result in assay [11], in assay [12], in assay [13], in assay [14], in [20] and in assay [15] was “inactive” in each case. Besides, the Potency result in [19] and in assay [17] was “inactive” each time.
